The list is not random: actives were taken first. Their share in the collection is about 3.5%.
MITF primary = human MITF inhibition, primary screen; O75030; AlphaScreen MITF homodimerization, bead proximity signal; inhibition, % at 2.6 µM; 650,000 compounds, 0.91% hits; AID 1259374; in the data active means inhibition above about 50%;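 further: 0% = vehicle wells with protein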
FBW7 act = human FBW7 E3 ligase activation, primary screen | Q969H0 | AlphaScreen FBW7–phospho-cyclin E peptide binding, activator screen | normalized activity (activation), % at 26.1 µM | 650,000 compounds, 0.13% hits; in the data active means normalized activity above about 1.9%;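 further: purified mutant Fbw7 with reduced substrate affinity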
TEAD-YAP block = TEAD-YAP interaction inhibition | HEK-TIYL cells, TEAD-Gal4/YAP UAS-luciferase luminescence | inhibition, % at 9.12 µM | 640,000 compounds, 1.4% hits | AID 1259422; in the data active means inhibition above about 32%;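 further: 0% = median of test compound wells and 100% = reference inhibitor wells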
GPR151 activ = activates the human receptor GPR151; activation, % at 11.2 µM; PathHunter beta-arrestin GPR151 cells, luminescence; Q8TDV0; 650,000 compounds, 1% hits; in the data active means activation above about 4.9%;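 further: 0% = median of compound wells and 100% = cells with positive control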
Target sequence (Q8TDV0 whole entry, looked up): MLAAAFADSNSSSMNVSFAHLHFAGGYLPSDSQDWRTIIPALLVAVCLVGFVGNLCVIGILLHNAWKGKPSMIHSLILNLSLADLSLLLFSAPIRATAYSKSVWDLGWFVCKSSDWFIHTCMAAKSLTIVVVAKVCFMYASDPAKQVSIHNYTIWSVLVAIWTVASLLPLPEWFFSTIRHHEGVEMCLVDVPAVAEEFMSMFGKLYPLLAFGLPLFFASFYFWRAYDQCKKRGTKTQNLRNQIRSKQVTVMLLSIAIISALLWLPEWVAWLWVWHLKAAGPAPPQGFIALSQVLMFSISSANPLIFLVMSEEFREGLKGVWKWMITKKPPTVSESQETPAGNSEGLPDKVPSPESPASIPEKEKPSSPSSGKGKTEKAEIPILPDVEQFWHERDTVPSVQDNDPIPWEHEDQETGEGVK
GPR151 confirm = human GPR151 activation, confirmation screen; shares compounds with GPR151 activ; GPR151 PathHunter beta-arrestin cells, luminescence, 90 min; % of EA-reagent control over plate median; activation, % at 11.2 µM; 6,700 tested, under 10 active; AID 1508609;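 active means mean percent activation across replicates above the confirmation screen cutoff of 4.91%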
GPR119 ag = GPR119 activation, counter-screen for GPR151 activators | activation, % at 11.2 µM | 6,700 compounds, 0.3% hits | AID 1508611 | shares compounds with GPR151 activ | GPR119 PathHunter beta-arrestin cells, luminescence, 90 min; 0 = compound-well median, 100 = enzyme-acceptor control;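 active means mean percent activation in the counterscreen above 29.09%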;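 further: counterscreen on off-target GPR119 to flag nonselective hits from the GPR151 activator screen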
An asterisk follows results filed as active; nt = not tested or not shown.

SMILES | MITF primary | FBW7 act | TEAD-YAP block | GPR151 activ | GPR151 confirm | GPR119 ag
CCC(C(=O)NC(C)C)n1c2ccccc2c2cn[nH]c(=O)c21 (configuration not stated) | 7.4 | -0.3 | -2.7 | -0.5 | nt | nt
COc1cc(Cl)c(C)cc1NC(=O)COC(=O)C(CC(C)C)NC(N)=O (configuration not stated) | -16.4 | -0.1 | -3.7 | 0.0 | nt | nt
O=C(Nc1nc2ccccc2[nH]1)c1cccc(Br)c1 | 8.3 | -0.3 | -27.3 | -1.7 | nt | nt
Cc1cc(=O)nc2c3ccccc3n(C(C)C(=O)N3CCc4ccccc43)n12 (configuration not stated) | 7.1 | -0.1 | -0.4 | -0.3 | nt | nt
Clc1ccccc1-c1noc(C2CCCCC2)n1 | 11.3 | 0.1 | -5.8 | 0.0 | nt | nt
COc1cc(CN2CCC3(C=Cc4ccccc43)CC2)cc2c1OCO2 | nt | nt | nt | -1.2 | nt | nt
O=C(CSc1nnc(-c2cccnc2)o1)Nc1nc(-c2ccccc2)cs1 | 9.9 | -0.1 | 3.0 | 7.5* | -0.5 | -1.9
CC(C)(C)c1ccc(C(=O)Nc2ccc3oc(-c4cccnc4)nc3c2)cc1 | 16.8 | 0.1 | -4.0 | 2.4 | nt | nt
Cc1cc(C=C2C(=O)NC(=S)NC2=O)c(C)n1-c1ccc([N+](=O)[O-])cc1 | 1.4 | -0.2 | -14.1 | 6.1* | 0.3 | 6.9
Cc1ccc(CNS(=O)(=O)c2cc(C(=O)Nc3ccc(C(C)C)cc3)ccc2F)cc1 | 13.0 | 0.3 | 3.8 | 5.8* | 1.3 | 7.2
Cc1cc(C)c(NS(=O)(=O)c2ccc3c4c2CC(=O)N4CC(C)S3)c(C)c1 (configuration not stated) | -4.1 | 0.0 | 4.2 | 0.0 | nt | nt
Cc1ccc(-c2cc(C(=O)N/N=C/c3cccc(Br)c3)n[nH]2)o1 | 7.9 | -0.2 | 11.3 | 7.5* | 1.0 | -5.5
Cc1noc(C(=O)Nc2c(C)nn(Cc3ccccc3)c2C)c1Cl | -1.1 | -0.3 | 13.2 | 5.3* | 1.4 | 9.9
O=C(/C=C/c1cc([N+](=O)[O-])ccc1O)Nc1cccc(Br)c1 | -1.7 | 0.1 | -2.4 | 5.6* | 0.2 | 0.7
Cc1ccc2nc(-c3ccc(C)c(NC(=O)c4cc([N+](=O)[O-])ccc4Cl)c3)oc2c1 | 26.6 | 1.3 | -16.1 | -1.4 | nt | nt
O=[N+]([O-])c1ccccc1CN1CCC(N2CCN(c3ccccc3F)CC2)CC1 | 47.1 | -0.4 | 5.5 | -0.7 | nt | nt
COc1cc(/C=C(/C(=O)OCC(N)=O)c2ccc(-c3ccccc3)cc2)cc(OC)c1OC | 7.0 | -0.2 | 0.9 | 5.1* | -0.3 | -6.9
CC1=NN(c2ccc(C)c(C)c2)C(=O)/C1=C/c1ccc([N+](=O)[O-])o1 | -6.3 | -1.0 | -4.5 | -1.5 | nt | nt
CCCC(C)NS(=O)(=O)c1c(C)cc(C)cc1C (configuration not stated) | 2.6 | 0.3 | -5.4 | 7.7* | 0.6 | 0.3
CC(C)CCN1CCNC(=O)C1CC(=O)N(C)CCc1cnn(C)c1 (configuration not stated) | 18.2 | 0.1 | -2.9 | 5.6* | -0.3 | 5.9
O=C1CC(c2ccccc2[N+](=O)[O-])c2ccc3c(O)cccc3c2N1 (configuration not stated) | -4.3 | 0.1 | 5.7 | 5.3* | -0.1 | 1.5
Brc1cccc(OCCOCCn2ccnc2)c1 | 21.4 | 0.0 | 1.8 | 0.9 | nt | nt
COCCNc1ccc2ncc(-c3cccc(N(C)C)c3)n2n1 | 10.2 | -0.6 | 15.7 | -0.2 | nt | nt
CCn1c2ccccc2c2cc(CN3CCCN(C)CC3)ccc21 | 40.2 | -0.2 | -7.5 | -0.2 | nt | nt
O=C(COc1cccc(Cl)c1Cl)c1ccc[nH]1 | 0.1 | -0.2 | -9.4 | 9.9* | 0.1 | -12.4
SMILES | MITF primary | FBW7 act | TEAD-YAP block | GPR151 activ | GPR151 confirm | GPR119 ag
CC1(C(=O)NNC(=S)NCc2ccco2)CC1(Cl)Cl (configuration not stated) | 10.6 | 0.1 | 2.5 | 5.3* | 0.5 | 5.3
O=C1OC(c2ccccc2Br)=N/C1=C\c1ccc(I)cc1 | 13.0 | 0.0 | 6.0 | 5.3* | -0.9 | -10.5
CC(C)(C)c1ccc(OCC(O)CNC2CCCC2)cc1 (configuration not stated) | -7.3 | 0.1 | -2.5 | 12.4* | 0.2 | 14.9
Cc1ccc(S(=O)(=O)C2(C(=O)NCCc3ccccc3)CC2)cc1 | 8.9 | 0.7 | 6.2 | -0.9 | nt | nt
CC[C@@H]1NC(=O)[C@H]2CN(C(=O)c3cccc(Cl)c3)CCN2C1=O | 6.0 | 0.0 | -2.0 | 12.7* | 1.0 | 10.4
O=C(CN1CCN(S(=O)(=O)c2ccc(Br)cc2)CC1)Nc1ccc(Cl)c(C(F)(F)F)c1 | -5.0 | 0.0 | 10.8 | 5.8* | -1.2 | -6.2
Cc1ccccc1Cc1c(C)nc2nc(SCC(=O)NC(C)(C)C)nn2c1C | 6.7 | 0.1 | 0.8 | 15.6* | 0.1 | -9.8
CC[n+]1c(/C=C2\Sc3ccccc3N2C)ccc2cccc(C)c21 | 37.2 | -0.2 | 86.5* | 5.4* | 0.5 | 6.7

Screening results from PubChem BioAssay.
